# Measurements reported in the supplement of paper PMC4466236.
# Over roughly 33,000 sequences, “E-score (dimensionless, -0.5 to 0.5)” has its median near -0.058; the highest 2% begin near 0.35. The sample as a whole holds a higher share of the highest values than the screen did.
# System: MvaT
# Test: PBM 8-mer E-score (mean of HK and ME arrays) (E-score (dimensionless, -0.5 to 0.5)); higher = stronger relative binding preference
# Method in brief: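 Reported values are rank-based E-scores, taken as the mean of two universal arrays and parsed with a custom script. Each 8-mer score falls between -0.5 and 0.5. The arrays, ME and HK, were double-stranded 60-mers with a constant 25-mer primer region and a variable 35-mer region covering all 8-mers. They were probed, by an earlier protocol, with full-length P. aeruginosa MvaT carrying an N-terminal glutathione S-transferase fusion.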
row,Sequence,PBM 8-mer E-score
1,CTTAATCA,0.174
2,ATTAATCG,0.336
3,ATAACCTA,0.182
4,AAAAGTGA,0.0292
5,GTTTTTTA,0.248
6,CGTTAAAA,0.295
7,ATATTTTA,0.43
8,ATATCGCA,0.208
9,AAAACAAG,0.122
10,AATAAATA,0.434
11,CCCGTACA,-0.0141
12,ATGTAATA,0.317
13,GCATTATA,0.309
14,ATTTAAAC,0.398
15,CGGAGTTC,-0.106
16,AATTTAAG,0.271
17,GACGTACA,0.034
18,ATCCGTTC,-0.0995
19,AATACAGC,0.247
20,AAGATCGC,-0.0523
21,ATTAATAA,0.468
22,CTATATCA,0.16
23,GCTAGAGA,-0.188
24,TGAGTTAA,0.272
25,ATTAAACA,0.391

row,Sequence,PBM 8-mer E-score
1,AAGGACCA,-0.154
2,CACGGGGA,-0.0937
3,CTACTAAG,-0.00927
4,AATAACAA,0.38
5,AAAACTTT,0.354
6,AAGTTATC,0.256
7,CTCCTAAA,-0.112
8,CCCATCGG,-0.267
9,GATTAACA,0.278
10,CAAAACAC,0.0954
11,CCTAACCA,-0.103
12,AACAAATA,0.369
13,ATAACTCG,0.255
14,GATATTCC,0.229
15,CAGTTTAA,0.26
16,GAACTTGA,0.266
17,AAAAGTGC,0.142
18,CTACAATA,0.244
19,CGTTGACC,-0.113
20,ATAATAAT,0.463
21,AATTAAAA,0.373
22,TAATTAGA,0.353
23,GCCATCGC,-0.219
24,CTCATAAG,-0.122
25,GTACTATA,0.329

row,Sequence,PBM 8-mer E-score
1,AGCGCCTA,-0.16
2,CTCATATC,-0.0618
3,CTTATTTC,0.291
4,GCGGGGAA,-0.103
5,TCCCGGAA,-0.126
6,AACATTAC,0.234
7,AAATTTAC,0.11
8,AATTTACA,0.269
9,ATAGTTAA,0.339
10,GATTTAAC,0.245
11,GGCATATA,0.217
12,CTAATTCA,0.228
13,CGTCACCA,-0.18
14,TTATAAAA,0.399
15,GTCATAAC,0.0325
16,ATTTAACC,0.195
17,CCAGGTCA,-0.141
18,CTGCATGC,-0.0882
19,AGGTGCAT,-0.0802
20,GAGATATC,0.163
21,TAGGAGGA,-0.23
22,CAATCGGA,-0.0769
23,AAGTTTAC,0.157
24,AAAACAAT,0.349
25,GTTTCACA,-0.00657

row,Sequence,PBM 8-mer E-score
1,GGATAAGA,0.0379
2,ACTACTGG,0.0326
3,AGCTCGAG,-0.0655
4,AGATAACG,0.0641
5,AACATATG,0.254
6,CCTCATAA,-0.0267
7,ATTTTATA,0.366
8,ACTTTTAA,0.383
9,CTATACAG,0.00215
10,ATGAATTA,0.295
11,AATAGTTA,0.387
12,GATTTGTA,0.205
13,AGTCCAAT,0.0865
14,AAAACTGA,0.0579
15,AGATATAG,0.208
16,CCTATTAC,0.151
17,CCCTGGAA,-0.276
18,CAATATTC,0.226
19,TTATACAA,0.359
20,GCCCGACC,-0.267
21,AATTTAAC,0.31
22,AATTGAGA,0.0559
23,ACGGGCCG,-0.277
24,ACAGGAAA,0.0933
25,CAAGTTAG,0.194

row,Sequence,PBM 8-mer E-score
1,CTTTAATA,0.344
2,ATTTATGG,0.204
3,ATTATATA,0.47
4,GCCTAAAA,-0.0431
5,AATTAACG,0.28
6,GTTAATCA,0.183
7,AGTCCAGA,-0.101
8,CATTAATC,0.341
9,ACTAGTAT,0.357
10,GCAACGCA,-0.168
11,GAGTACAC,-0.00583
12,GGGACAGA,-0.12
13,CAAGCAGA,-0.0444
14,AGCGCAAA,0.162
15,AGAATAGA,0.051
16,CCAATACA,0.142
17,AGTATACA,0.321
18,CCTGCCTC,-0.249
19,CTTTAAAA,0.287
20,AAACATAT,0.361
21,AAAGTATA,0.41
22,ATGTCAGC,-0.039
23,CAGTAATA,0.273
24,CATAAGTA,0.315
25,ATCTATTG,0.082

row,Sequence,PBM 8-mer E-score
1,CCCCAAAA,-0.131
2,AGTAATGG,0.124
3,ATAGTAAA,0.327
4,AACTTATG,0.372
5,GTAATATA,0.436
6,AGGCGAGA,-0.0992
7,ATAATTAC,0.378
8,CTTAAAAG,0.166
9,ATATTATC,0.439
10,ATATTAAG,0.446
11,GAGATTAA,0.232
12,TGATAAAA,0.258
13,AAAAATCA,0.0153
14,TCGATCCA,-0.213
15,ACTAATTG,0.308
16,ATATAAAC,0.433
17,CTCCCTAC,-0.109
18,ATTGAAAT,0.27
19,TTTAAAAA,0.363
20,CCGACACG,-0.209
21,CATAGTTA,0.178
22,GTTAAATA,0.396
23,AAAATAGT,0.228
24,ATGTATAC,0.332
25,ATTATTTC,0.352

row,Sequence,PBM 8-mer E-score
1,GCCTACGA,-0.271
2,ATATTTCA,0.329
3,AATGACCG,-0.00123
4,GTCTTATA,0.325
5,CAATTTAG,0.2
6,CTGGCATC,-0.181
7,CGGGAGAG,-0.265
8,AGTAATTG,0.293
9,AATGGGGT,0.0941
10,TTCATAAA,0.238
11,CGTCTCAA,-0.0154
12,CCTTTAAA,0.211
13,AAATTTTA,0.35
14,GAGCTGAC,-0.316
15,ACCCTTTC,-0.289
16,ACAATAAT,0.401
17,AGTCCCGC,-0.186
18,ATTAATAG,0.426
19,AATATAGT,0.398
20,AAAAAATA,0.331
21,AAAAAGGT,-0.0123
22,CATACTAG,0.203
23,AGCAAAAA,0.0929
